Results taken from PubChem BioAssay AID2553 (Johns Hopkins Ion Channel Center, 2010).
About 3,300 (1.1%) of roughly 310,000 compounds were called active.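 The calls were made as follows: active = B-score under library mean minus 3 SD, initial fluorescence not abnormally high, positive integrated signal ratio; inactive = the rest.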 This excerpt belongs to a sample that is enriched for actives.

Molecular target: Short transient receptor potential channel 6 (Mus musculus) (UniProt Q61143)
Test: mouse TRPC6 channel inhibitors, primary screen, cell-based, HEK293, membrane potential dye (AID 2553);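 as to B-score: B-score derived from integrated fluorescence ratio over the kinetic read; more negative B-score means stronger inhibition of depolarization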
Settings: ACh-evoked depolarization, at 10 µM; hits give low values

Chain of Short transient receptor potential channel 6 (Mus musculus) (Q61143 whole entry, looked up): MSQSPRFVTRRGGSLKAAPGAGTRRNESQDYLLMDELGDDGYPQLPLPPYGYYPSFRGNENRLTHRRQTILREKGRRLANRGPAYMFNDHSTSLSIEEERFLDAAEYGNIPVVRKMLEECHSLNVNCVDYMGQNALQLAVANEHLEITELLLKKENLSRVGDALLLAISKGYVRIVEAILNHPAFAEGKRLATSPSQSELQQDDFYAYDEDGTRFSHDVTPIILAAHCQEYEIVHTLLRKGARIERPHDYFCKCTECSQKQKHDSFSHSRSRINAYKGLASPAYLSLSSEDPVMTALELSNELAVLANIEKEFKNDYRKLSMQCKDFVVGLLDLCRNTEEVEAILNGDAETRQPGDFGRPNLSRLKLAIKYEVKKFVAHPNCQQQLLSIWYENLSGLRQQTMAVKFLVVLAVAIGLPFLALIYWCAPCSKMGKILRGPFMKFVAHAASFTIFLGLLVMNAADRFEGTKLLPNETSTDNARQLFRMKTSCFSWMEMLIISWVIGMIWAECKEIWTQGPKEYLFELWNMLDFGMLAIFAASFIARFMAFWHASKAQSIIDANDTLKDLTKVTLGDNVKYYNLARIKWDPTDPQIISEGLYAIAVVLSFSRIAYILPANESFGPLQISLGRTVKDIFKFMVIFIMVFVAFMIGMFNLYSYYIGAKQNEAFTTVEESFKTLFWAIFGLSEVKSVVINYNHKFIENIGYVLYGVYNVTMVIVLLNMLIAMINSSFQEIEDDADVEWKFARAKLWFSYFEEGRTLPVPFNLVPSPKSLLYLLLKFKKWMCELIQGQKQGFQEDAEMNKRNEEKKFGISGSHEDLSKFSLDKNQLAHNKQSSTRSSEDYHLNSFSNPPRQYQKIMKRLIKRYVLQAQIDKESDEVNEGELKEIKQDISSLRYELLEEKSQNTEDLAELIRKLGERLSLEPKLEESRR

Row | SMILES | B-score
1 | Cn1cnnc1Sc1ccc(CN2CCN(C3CCCC3)C(CCO)C2)o1 (stereo not drawn) | inactive
2 | O=C(NCc1ccc2c(c1)OCO2)c1c(O)nc2sccn2c1=O | inactive
3 | COc1cccc(CC(=O)N2CCCC(CCC(=O)N3CCN(c4ccccn4)CC3)C2)c1 (stereo not drawn) | inactive
4 | O=C1c2ccccc2C(=O)c2c1cccc2N1CCN(Cc2ccccc2)CC1 | -9.75 (active)
5 | Cc1ccc2c(c1)C1CN(C)CCC1N2C(=S)Nc1ccc(OC(F)F)cc1 (stereo not drawn) | inactive
6 | CCCCCOc1ccc(CSC2=NCCN2)cc1[N+](=O)[O-] | -7.13 (active)
7 | CC(=O)c1c(O)cc2n(c1=O)-c1ccc(Cl)cc1C2(C)C | inactive
8 | O=C(COc1ccccc1)Nc1ccc(N2CCN(C(=O)c3cccs3)CC2)cc1 | inactive
9 | C/C(=N\NC(=O)C1(C)CC1(Br)Br)c1ccc(C)cc1C (stereo not drawn) | inactive
10 | CC(C)C(c1nnnn1C1CCCCC1)N1CCN(C(=O)c2ccco2)CC1 (stereo not drawn) | inactive
11 | Oc1c(Cl)cc(Cl)c(Cl)c1Cc1c(O)c(Cl)cc(Cl)c1Cl | -7.71 (active)
12 | CC(C)NC(=O)COCc1cc(-c2ccc3c(c2)OCO3)on1 | inactive
13 | CCOC(=O)CNC(=O)N1c2ccccc2Sc2ccccc21 | inactive
14 | COc1ccc(COCCN2CCN(S(=O)(=O)c3ccccc3)CCC2=O)cc1 | inactive
15 | COc1c(C=O)c(CCN(C)C(=O)c2ccc(F)cc2)cc2c1OCO2 | inactive
16 | C=CCSC(CC)(CC)C(N)=O | inactive
17 | Cc1ccc2nc3c(cc(C(=O)NCCc4ccccc4)c(=N)n3CC3CCCO3)c(=O)n2c1 (stereo not drawn) | inactive
18 | Cc1ccccc1-n1nnnc1SCCCC(=O)c1ccc(F)cc1 | inactive
19 | CC(C)CCNC(=O)C(C)N(C(=O)Cn1nnc(-c2ccc(F)cc2)n1)C1CCCC1 (stereo not drawn) | inactive
20 | Cc1cc(N2CCN(S(=O)(=O)c3ccc(C)c(C)c3)CC2)c2ccccc2n1 | -5.95 (active)

Row | SMILES | B-score
21 | CCOc1ccc(Nc2nc(Cl)nc(N3CCN(c4ccc(OC)cc4)CC3)n2)cc1 | inactive
22 | Cc1ccc(NC(=O)CN(C)Cc2ccc(F)cc2)c([N+](=O)[O-])c1 | inactive
23 | CCCCN(CCCC)CC(O)Cn1c2ccccc2c(=O)c2ccccc21 (stereo not drawn) | -5.74 (active)
24 | Cc1c(CCOC(=O)c2cc([N+](=O)[O-])ccc2Cl)sc[n+]1CCCCS(=O)(=O)[O-] | inactive
25 | c1ccc2c(c1)OCCOCCOCCO2 | inactive
26 | COc1ccccc1CN1CCN(C(c2ccccc2)c2ccccc2)CC1 | inactive
27 | CCOC(=O)c1cn(CC(=O)Nc2ccc(C(C)C)cc2)nn1 | inactive
28 | CCCc1cc(=O)oc2c(C)c(OCC(=O)N3CCC(C(=O)O)CC3)ccc12 | inactive
29 | Cc1ccc(CN2CCN(Cc3ccc4ncccc4c3)CC2CCO)cc1 (stereo not drawn) | inactive
30 | CCCCOc1ccc(CSC(=N)N)cc1[N+](=O)[O-] | -6.92 (active)
31 | COC(=O)c1sccc1-n1cccc1C(=O)C(=O)N1CCCCC1 | inactive
32 | CC1=NN(c2ccccc2)C(=O)C1C(=O)c1ccc([N+](=O)[O-])cc1 (stereo not drawn) | inactive
33 | Cc1cc(O)c(C2(O)C(=O)Nc3ccccc32)cc1C (stereo not drawn) | inactive
34 | Cc1cc(NC(=O)CN2CCCCC2C)nc2c1c(=O)oc1ccccc12 (stereo not drawn) | inactive
35 | COC(=O)c1cc(-c2cccs2)nc2ccccc12 | inactive
36 | COc1cc(NC(=O)CCS(=O)(=O)c2ccc3c(c2)oc(=O)n3C)cc(OC)c1 | inactive
37 | C[C@H](NC(=O)OC(C)(C)C)c1nnc(SCC(=O)Nc2ccc(Br)cc2)o1 | -6.61 (active)
38 | O=C(O)C1CCCCC1C(=O)N1CCN(S(=O)(=O)c2ccc(F)cc2)CC1 (stereo not drawn) | inactive
39 | CCOC(=O)c1sc2nc(C)[nH]c(=O)c2c1C | inactive
40 | COc1ccccc1C(CNC(=O)c1cccc(NS(=O)(=O)c2ccc(Br)cc2)c1)N(C)C (stereo not drawn) | -5.61 (active)

Row | SMILES | B-score
41 | O=C(O)CSCc1ccc(C(=O)O)o1 | inactive
42 | Cc1cc(OCc2ccc(C(=O)Nc3ccc(C(=O)O)cc3)o2)ccc1Cl | inactive
43 | Cc1cccn2c(=O)c3cc(C#N)c(=O)n(CCCN4CCOCC4)c3nc12 | -15.8 (active)
44 | Cc1cc(OCCCCOc2ccc(C#N)cc2)ccc1[N+](=O)[O-] | inactive
45 | O=C(CCN1CCCO1)N1CCCC(N2CCN(c3cccc(C(F)(F)F)c3)CC2)C1 (stereo not drawn) | inactive
46 | O=C(NC(Nc1nc2ccc([N+](=O)[O-])cc2s1)(C(F)(F)F)C(F)(F)F)c1ccccc1 | -10.2 (active)
47 | O=C(c1ccc(-n2cnnn2)cc1)N1CCN(C(c2ccccc2)c2ccccc2)CC1 | -5.27 (active)
48 | CCOC(=O)C1=NN(c2ccc(Cl)cc2)/C(=C/C2=NCCc3cc(OC)c(OC)cc32)S1 | -5.5 (active)
49 | O=C(CN1CCN(C(=O)C2CCCO2)CC1)Nc1c(Cl)cccc1Cl (stereo not drawn) | inactive
50 | O=C(NN1C(=O)C2C3C=CC(C3)C2C1=O)c1ccco1 (stereo not drawn) | inactive
51 | S=c1[nH]c2ccccc2c2ccccc12 | inactive
52 | Cc1ccc2nc(C)c3c(c2c1)N(c1ccccc1)CC3 | -8.61 (active)
53 | CN1CCN(c2nc(Nc3ccc(O)cc3)nc3ccccc23)CC1 | -11.6 (active)
54 | CCNC(=S)NNC(=O)C1CCN(Cc2ccccc2)CC1 | inactive
55 | CCCC(=O)C1CCN(Cc2ccccc2)CC1 | inactive
56 | NNC(=O)C1CCCn2c1nc1sc3c(c1c2=O)CCCC3 (stereo not drawn) | inactive
57 | CCNC(=O)Nc1ccc(S(=O)(=O)Nc2cnc(C)nc2C)cc1 | inactive
58 | O=C(NCCc1c[nH]c2ccccc12)c1cccc(Br)c1 | inactive
